The values that follow come from PubChem BioAssay (NCI).

Among the test systems are T-47D breast; BT-549 breast; MDA-MB-435 melanoma; SW-620 colon; MCF7 breast; HCT-116 colon; HCC-2998 colon; KM12 colon.
What all share (assay): NCI-60 one-dose screen, 48 h (100 = growth as untreated, 0 = no growth, -100 = all killed)
Holding throughout (conditions): 10 µM unless noted

Compounds without any hit were thinned out: in the full panel of roughly 83,000, 20% have a hit.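 Percent growth is the endpoint: 0 to 100 indicates growth inhibition (40 means 60% inhibition), 0 means no net growth, and negative values indicate cell death.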 A number with no mark means an inactive call. The source made the active and inactive calls. How the source made its calls: active means growth percent below 10; inactive means the rest.

For `NC(=O)[C@@H]1Cc2ccccc2CN1C(=O)c1ccc2c(c1)Cc1ccccc1-2`, the growth with T-47D breast is 57.2%; in the test on BT-549 breast it was 63.1%; with MDA-MB-435 melanoma it was 77.7%; with SW-620 colon, 110%; in the test on MCF7 breast, 70.8%; in the test on HCT-116 colon, 81.1%. The growth with HCC-2998 colon was 98.9%; with KM12 colon it was 88.6%.

`COC(=O)[C@H](C)NC(=O)[C@@H]1CCCN1C(=O)CNC(=O)[C@H](C)N`: the growth is 97.6% in the test on T-47D breast; 109% with BT-549 breast; 102% with MDA-MB-435 melanoma; 105% in the test on SW-620 colon; 110% with MCF7 breast; 99.6% in the test with HCT-116 colon. Moreover, the growth in the test on HCC-2998 colon was 106%; with KM12 colon it was 104%.

On to `COC(=O)c1sc(-c2ccc(C)cc2)cc1O`, for which the growth in the test with T-47D breast is 102%; in the test on BT-549 breast, 107%; in the test on MDA-MB-435 melanoma, 91.9%; in the test with SW-620 colon, 103%; in the test with MCF7 breast it was 96.4%; in the test with HCT-116 colon, 96.6%. Moreover, the growth in the test on HCC-2998 colon was 94.7%; in the test on KM12 colon it was 95.8%.

Turning to `O=C(Nc1ccc(Cl)cc1)C1=NCCCCN1`, the growth with T-47D breast is 68.6%; with BT-549 breast it was 91.3%; in the test on MDA-MB-435 melanoma it was 72.6%; in the test on SW-620 colon, 63.8%; with MCF7 breast, 81.5%; in the test on HCT-116 colon, 80%. For the same compound, the growth with HCC-2998 colon was 96.2%; in the test with KM12 colon, 71.2%.

For `COc1ccc2c(O)cc3c(c2c1)[C@H](CCl)CN3C(=O)c1cc2cc(NC(=O)CCN3CCOCC3)ccc2[se]1`, the growth in the test on T-47D breast is -21.4% (active); in the test with BT-549 breast it was -72.8% (active); in the test on MDA-MB-435 melanoma it was -67.5% (active); in the test on SW-620 colon, -41.4% (active); in the test with MCF7 breast, -48% (active); in the test with HCT-116 colon, -55.1% (active). Also, the growth with HCC-2998 colon was -88.3% (active); in the test with KM12 colon it was -57.4% (active).

For the compound `COc1cccc(/C=C/C(=O)/C=C(/C=C/c2cccc(OC)c2OC)OB(F)F)c1OC`, the growth in the test on T-47D breast is 41.2%; in the test on BT-549 breast, 48%; with MDA-MB-435 melanoma, 14.8%; in the test on SW-620 colon, 16.4%; with MCF7 breast, 26.8%; in the test with HCT-116 colon it was 8.38% (active). Besides, the growth in the test with HCC-2998 colon is 121%; in the test with KM12 colon it was 86.5%.

In the case of `CC(C)n1nc(-c2ccc3oc(N)nc3c2)c2c(N)ncnc21`, the growth in the test with T-47D breast is -36% (active); with BT-549 breast, -23.9% (active); with MDA-MB-435 melanoma, -13.5% (active); with SW-620 colon, 6.36% (active); in the test with MCF7 breast, -4.22% (active); with HCT-116 colon it was 7.89% (active). In addition, the results for the growth in the test with HCC-2998 colon and in the test on KM12 colon were 9.05% (active) and -0.425% (active), respectively.

Take `COCCn1cc(-c2nc(-c3cc4cccnc4n3C)cs2)c2cc(OC)ccc21`: the growth in the test with T-47D breast was -15.9% (active); in the test on BT-549 breast, 27%; in the test with MDA-MB-435 melanoma, 89.6%; with SW-620 colon it was 77.1%; in the test on MCF7 breast, 2.86% (active); in the test on HCT-116 colon it was 46.1%. Further, the growth in the test with HCC-2998 colon is 39.6%; with KM12 colon it was 6.09% (active).

Consider `CCOC(=O)/C=C1\S/C(=N\Nc2cc(=O)[nH]c3ccc(OC)cc23)N(c2ccccc2)C1=O`, for which the growth in the test on T-47D breast was 73.6%; in the test with BT-549 breast, 99.6%; in the test on MDA-MB-435 melanoma, 97%; with SW-620 colon, 95.3%; in the test with MCF7 breast, 69.4%; in the test with HCT-116 colon, 93.9%. For the same compound, the growth was 115% in the test on HCC-2998 colon and 91.8% in the test on KM12 colon.

Consider `Cc1ccccc1NC(=O)Cn1cc(CN2CCN(c3ccnc4cc(Cl)ccc34)CC2)nn1`, for which the growth in the test with T-47D breast was 92.4%; in the test with BT-549 breast it was 93.4%; with MDA-MB-435 melanoma, 99.4%; with SW-620 colon, 94.2%; with MCF7 breast, 93.9%; in the test on HCT-116 colon it was 100%. The growth with HCC-2998 colon is 93.3%; in the test on KM12 colon, 91.5%.

In the case of `Nc1ncc(-c2ccc3ncnc(N4CCc5cc(F)c(Cl)cc54)c3c2)cc1C(F)(F)F`, the growth is 20.4% in the test on T-47D breast; 14.8% in the test with BT-549 breast; 0.606% (active) in the test on MDA-MB-435 melanoma; 38.2% in the test on SW-620 colon; 8.11% (active) in the test on MCF7 breast; 21.3% in the test on HCT-116 colon. For the same compound, the figures for the growth with HCC-2998 colon and in the test with KM12 colon were 36.2% and 40.2%, respectively.

As for `Cc1nc2ccccc2c(/C=C/c2ccc(Cl)cc2)c1C(=O)/C=C/c1ccccc1`, the growth in the test on T-47D breast is 9.61% (active); in the test with BT-549 breast, 26.7%; with MDA-MB-435 melanoma, -53.2% (active); in the test on SW-620 colon it was 1.45% (active); in the test on MCF7 breast it was 11.2%; in the test on HCT-116 colon, -53.4% (active). Further, the growth was -12% (active) in the test on HCC-2998 colon and 10.7% with KM12 colon.

As to `Cc1ccc(-c2nn(CC(=O)N3CCOCC3)c(N)c2C#N)cc1`, the growth is 105% in the test with T-47D breast; 98.7% in the test with BT-549 breast; 99.2% in the test with MDA-MB-435 melanoma; 104% with SW-620 colon; 92.5% in the test with MCF7 breast; 101% in the test with HCT-116 colon. The results for the growth with HCC-2998 colon and in the test on KM12 colon were 102% and 108%, respectively.

For the compound `COc1cc(/C=N/NC(=O)c2ccc3nc(-c4ccc(Cl)cc4)[nH]c3c2)cc(OC)c1OC`, the growth in the test with T-47D breast is 15.9%; in the test with BT-549 breast, 70.7%; in the test on MDA-MB-435 melanoma, 64%; with SW-620 colon, 78.7%; in the test on MCF7 breast it was 12.1%; in the test on HCT-116 colon, 36.2%. Besides, the growth with HCC-2998 colon is 80%; in the test with KM12 colon, 61.8%.

In the case of `CCCCCCCCNc1ncnc2c1ncn2Cc1nnc2c3ccccc3c(Cl)nn12`, the growth in the test with T-47D breast is 26.5%; in the test with BT-549 breast, 28%; in the test on MDA-MB-435 melanoma, 46%; with SW-620 colon, 56.8%; in the test with MCF7 breast, 41.4%; with HCT-116 colon it was 31.2%. Moreover, the growth with HCC-2998 colon was 76.3%; with KM12 colon, 65.3%.

Regarding `COc1cc(C2=Nc3c(N)nc(N)nc3NC(c3cccc(Nc4ccnc5cc(C(F)(F)F)ccc45)c3)C2)cc(OC)c1OC` (stereo not drawn), the growth was 95.4% in the test on T-47D breast; 112% in the test with BT-549 breast; 69.2% in the test on MDA-MB-435 melanoma; 78.7% with SW-620 colon; 37.3% in the test on MCF7 breast; 48.9% with HCT-116 colon. In addition, the growth in the test with HCC-2998 colon is 77.2%; in the test with KM12 colon, 66.4%.
